Out of some 310,000 compounds screened, about 14,000 (4.5%) showed an effect of 50% or more. Effects have a minus sign here. What follows is part of a selection rich in strong results, with near analogues and random picks from the rest.
The compounds below were run against human ether-à-go-go-related gene (hERG) potassium channel (human, UniProt Q12809) (assay: primary screen, population patch clamp on CHO cells stably expressing hERG; higher = less effect of the substance).
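Also: peak tail current of the secondary pulse compared with the same well before compound.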

human ether-à-go-go-related gene (hERG) potassium channel, sequence (Q12809 whole entry, looked up): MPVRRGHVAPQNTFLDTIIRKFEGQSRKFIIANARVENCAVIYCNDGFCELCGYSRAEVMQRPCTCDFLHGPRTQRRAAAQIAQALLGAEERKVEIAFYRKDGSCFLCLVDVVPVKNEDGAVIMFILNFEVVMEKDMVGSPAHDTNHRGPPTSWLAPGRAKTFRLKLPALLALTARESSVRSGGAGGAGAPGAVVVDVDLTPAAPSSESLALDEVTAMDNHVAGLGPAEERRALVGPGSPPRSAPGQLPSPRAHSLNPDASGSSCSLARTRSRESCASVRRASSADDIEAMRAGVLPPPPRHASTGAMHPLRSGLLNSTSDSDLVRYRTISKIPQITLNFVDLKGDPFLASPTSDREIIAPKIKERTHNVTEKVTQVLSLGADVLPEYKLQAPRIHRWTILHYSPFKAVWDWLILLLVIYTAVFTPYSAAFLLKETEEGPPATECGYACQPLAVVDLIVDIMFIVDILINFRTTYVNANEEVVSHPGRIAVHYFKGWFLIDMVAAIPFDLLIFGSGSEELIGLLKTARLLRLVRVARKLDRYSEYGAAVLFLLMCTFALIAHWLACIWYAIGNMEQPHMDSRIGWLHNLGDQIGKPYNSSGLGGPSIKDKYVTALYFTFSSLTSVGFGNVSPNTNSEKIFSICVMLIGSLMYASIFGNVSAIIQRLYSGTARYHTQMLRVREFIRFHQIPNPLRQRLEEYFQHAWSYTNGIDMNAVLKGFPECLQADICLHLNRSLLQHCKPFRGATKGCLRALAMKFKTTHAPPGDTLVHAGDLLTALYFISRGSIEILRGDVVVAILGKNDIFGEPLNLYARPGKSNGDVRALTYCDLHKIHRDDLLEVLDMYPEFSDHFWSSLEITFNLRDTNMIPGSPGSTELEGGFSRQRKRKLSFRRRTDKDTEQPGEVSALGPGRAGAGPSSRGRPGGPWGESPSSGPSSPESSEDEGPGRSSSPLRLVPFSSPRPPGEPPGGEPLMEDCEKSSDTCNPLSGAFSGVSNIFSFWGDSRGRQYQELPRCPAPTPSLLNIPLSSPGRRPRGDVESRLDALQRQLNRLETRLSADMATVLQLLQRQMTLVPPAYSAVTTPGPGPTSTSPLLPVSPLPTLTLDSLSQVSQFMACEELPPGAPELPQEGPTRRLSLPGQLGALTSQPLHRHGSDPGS

Point of comparison: `COc1ccc(OC)c(/C=N/NC(=O)c2ccc[n+](CC(=O)c3ccccc3)c2)c1`, “hERG current change (%, negative = inhibition) at 10uM” value 15.3%. Against it:
- Cc1nnc(NCCc2ccccc2)c2ccccc12 — lower, -18.1%
- COc1ccc(NC(=O)NCCN2CCCCC2)cc1 — lower, -10.1%
- COc1ccc(NC(=O)NCCN2CCN(c3ccc(C)cc3)CC2)c(Cl)c1 — lower, -8.96%
- Cc1ccc(NC(=O)NCCCN2CCOCC2)cc1 — lower, 4.63%
- COc1ccc(NC(=O)NCCN2CCN(c3cc(OC)ccc3OC)CC2)cc1 — lower, -2.75%
- COc1ccc(NC(=O)NCCCN2CCN(c3cc(C)ccc3C)CC2)cc1 — lower, -92.2%
- COc1ccc(Cl)c(N2CCN(CCCNC(=O)Nc3ccc(C)cc3)CC2)c1 — lower, -72.4%
- Cc1cc(SCC(=O)Nc2c(C)n(C)n(-c3ccccc3)c2=O)nc2ccccc12 — lower, -38.7%
- Cc1cc(C(=O)OCC(=O)c2ccc3c(c2)NC(=O)CO3)c2ccccc2n1 — higher, 18.8%
- O=C(NCCCN1CCOCC1)c1cnn2c(-c3ccccc3)cc(-c3ccccc3)nc12 — lower, -41.3%
- O=C(NCCN1CCOCC1)c1cc(-c2ccccc2Cl)nc2ccccc12 — lower, -15%
- CCc1ccc(Nc2cc(C(=O)NCCCN3CCOCC3)c3ccccc3n2)cc1 — lower, -35.5%
- CCc1ccc(Sc2cc(C(=O)NCCN3CCOCC3)c3ccccc3n2)cc1 — lower, -56.2%
- O=C(NCCN1CCOCC1)c1cc(Sc2cccc(Cl)c2)nc2ccccc12 — lower, -77.2%
- O=C(NCCN1CCOCC1)c1cnn2c(-c3ccccc3)cc(-c3ccccc3)nc12 — lower, -72.5%
- O=C(NCCN1CCOCC1)c1ccccc1-c1ccccc1 — lower, 0.439%
- O=C(NCCN1CCOCC1)c1cc(Sc2ccccc2Cl)nc2ccccc12 — lower, -27.1%
- O=C(NCCN1CCOCC1)c1cc(Sc2ccc(F)cc2F)nc2ccccc12 — lower, -42.8%
- Cc1ccc(S(=O)(=O)N2CCC(C(=O)N[C@H](C(=O)NCc3ccco3)C(C)C)CC2)cc1 — lower, -15.9%
- O=C(NCC(=O)N(c1ccc(Cl)cc1)C(C(=O)NC1CCCC1)c1ccncc1)c1ccco1 (centres unmarked) — lower, -5.29%
- O=C(Nc1ccccn1)Nc1ccccc1Cl — higher, 23.2%
- Cc1nc2scc(-c3ccccc3)c2c(=O)o1 — lower, -12.7%
- CN1C=CC=C/C1=C1\SC(=S)N(C2CCCCC2)C1=O — lower, -52.3%
- CN1C=CC=C/C1=C1\SC(=S)N(N)C1=O — higher, 26.4%
- CCN1C(=O)/C(=C2/C=CC=CN2C)SC1=S — lower, -35.2%
- O=C(N/N=C/c1ccc(O)c([N+](=O)[O-])c1)c1ccncc1 — lower, -7.5%
- Cc1ccc(C)c(CSc2ncccc2C(=O)O)c1 — lower, 6.29%
- O=C(N/N=C/c1ccc(Cl)cc1Cl)c1cccc(F)c1 — lower, -10.5%
- O=C(C[n+]1ccc(C(=O)N/N=C/c2ccc(O)cc2)cc1)c1ccccc1.[Br-] — lower, -6.07%
- COc1ccc(OC)c(/C=N/NC(=O)c2cc[n+](CC(=O)c3ccccc3)cc2)c1.[Br-] — lower, -5.33%
- O=C(N/N=C/c1ccc(Br)cc1)c1cc[n+](Cc2ccccc2)cc1.[Cl-] — lower, -10.7%
- O=C(C[n+]1ccc(C(=O)N/N=C/c2ccc(Cl)cc2Cl)cc1)c1ccccc1.[Br-] — lower, -74.8%
- O=C(C[n+]1ccc(C(=O)N/N=C/c2ccc(OCc3ccccc3)cc2)cc1)c1ccccc1.[Br-] — lower, 1.3%
- O=C(C[n+]1cccc(C(=O)N/N=C/c2ccc(Br)cc2)c1)c1ccccc1 — lower, -56.5%
- O=C(C[n+]1ccc(C(=O)N/N=C/c2ccc(Br)cc2)cc1)c1ccccc1.[Br-] — lower, -63.6%
- Cc1ccc(C(=O)N2CCCC(C(=O)c3ccc(Oc4ccccc4)cc3)C2)cn1 (centres unmarked) — lower, -41%
- CCC(=O)N1CCc2cc(S(=O)(=O)NC(C(=O)NCc3ccccc3)C(C)C)ccc21 (centres unmarked) — lower, 13.2%
- COc1ccc(OCC(=O)Nc2cccc(S(=O)(=O)N(C)c3ccccc3)c2)c([N+](=O)[O-])c1 — lower, -6.21%
- CCC1c2ccc(C)n2CCN1C(=O)Nc1ccccc1OC (centres unmarked) — lower, 9.92%
- C=CCN(CC=C)C(=S)NC(=O)/C=C/c1ccc(C)cc1 — lower, 8.14%
- CC1(C)C(=O)N(c2ccccc2Cl)C(=O)c2ccccc21 — lower, -18.2%
- CC1CCN(CCC(=O)Nc2ccc(Br)cc2)CC1.Cl — lower, -54.6%
- CC1CCCN(CCC(=O)Nc2ccc(Br)cc2)C1.Cl (centres unmarked) — lower, -57.6%
- CCN1CCN(CCC(=O)Nc2ccc(Br)cc2)CC1.Cl — lower, -24.4%
- CC1CCN(CCNC(=S)Nc2ccc(Cl)cc2)CC1 — lower, -65.7%
- CC1CCCN(CCC(=O)Nc2ccccc2)C1.Cl (centres unmarked) — lower, 12.2%
- S=C(NCCN1CCOCC1)Nc1ccc(Cl)cc1 — lower, 5.48%
- COc1ccc(C(=O)CCN2CCCC(C)C2)cc1.Cl (centres unmarked) — lower, -26.2%
- COc1ccc(NC(=S)NCCN2CCC(C)CC2)cc1 — lower, -46%
- CC1CCCN(CCC(=O)c2ccc(Br)cc2)C1.Cl (centres unmarked) — lower, -64.4%
- Cl.O=C(CCN1CCCC1)Nc1ccc(Br)cc1 — lower, -15.7%
- COc1ccc(NC(=O)CCN2CCCC(C)C2)cc1 (centres unmarked) — lower, -23.2%
- Cc1cccc(NC(=O)CCN2CCCC(C)C2)c1.Cl (centres unmarked) — lower, 1.45%
- CCS(=O)(=O)c1ncc(Cl)c(C(=O)Nc2ccc(S(=O)(=O)N3CCC(C)CC3)cc2)n1 — lower, 14.9%
- CC(=O)c1ccc(NC(=O)C(C)OC(=O)c2ccc(NS(=O)(=O)c3ccc(F)c(F)c3)cc2)cc1 (centres unmarked) — lower, -6.98%
